Experimental data: PubChem BioAssay AID2391 (Southern Research Specialized Biocontainment Screening …, 2010)
The campaign covered roughly 310,000 compounds. About 410 (0.13%) were called active. Roughly 2% stayed inconclusive and do not appear here. No rule for the calls is given here. The list is a sample of the results. Potency and affinity values are given separately.

assay: RSV antiviral activity via CPE protection, HEp-2 cells, primary 10 µM value included (AID 2391); conditions: RSV-induced CPE inhibition, at 10 µM, active compounds read high

CPE inhibition, inactive:
COc1ccc(C(=O)Nc2nc3ccccc3s2)cc1 4.56%, COc1ccc(C(=O)Nc2nc3ccccc3s2)c(OC)c1 9.57%, COc1ccc(C(C)=O)cc1CSc1nc2ccccc2c(=O)n1-c1ccccc1 3.07%, Cc1c(C(=O)O)oc2c1ccc1ccccc12 9.18%, COc1ccccc1OCC(=O)Nc1ccc2c(c1)OCO2 1.74%, O=C1CN2C(=Nc3ccc(Br)cc3C2c2ccccc2)CCN1 (configuration not stated) -0.32%, COC(=O)CN1C(c2ccc(Cl)cc2)=Nc2ccc(Cl)cc2C1c1ccccc1 (configuration not stated) 11.1%, CCc1ccc(CNC(=O)c2ccc(OC3CCN(C(C)=O)CC3)c(OC)c2)nc1 1.43%, Cc1cc(C)c(NC(=O)c2cccc(NC(=O)c3ccco3)c2)c(C)c1 2.64%, O=C(O)CSc1nnc(Cn2c(=O)sc3ccccc32)n1-c1cccc(Cl)c1 0.38%, NC(=O)CSc1nnc(Cn2c(=O)sc3ccccc32)n1-c1cccc(Cl)c1 2.54%, Cc1ccc(N2CCN(c3ccc(NC(=O)CCC(=O)O)cc3)CC2)cc1 -0.44%, CCCOc1ccc(NC(=O)c2cc3cc(C)ccc3[nH]2)cc1 -0.27%, CC(=O)c1ccc2c(c1)C1C=CCC1C(c1ccncc1)N2 (configuration not stated) -0.18%, Cc1cc(C)c(NC(=O)c2ccc(S(=O)(=O)N3CCOCC3)cc2)c(C)c1 1.1%, Cc1cc(C)c2c(c1)[C@@H]1C=CC[C@@H]1[C@H](c1ccc(S(=O)(=O)N3CCOCC3)cc1)N2 0.17%, O=C(O)c1cc(Cl)c2c(c1)[C@@H]1C=CC[C@@H]1[C@H](c1ccc(S(=O)(=O)N3CCOCC3)cc1)N2 0.29%, COc1ccc(N(CC(=O)Nc2ccc(F)cc2F)S(=O)(=O)c2c(C)nn(C)c2C)cc1 -1.28%, Cc1cc(-n2c(C)cc(C(=O)CN3C(=O)NC4(CCCCC4C)C3=O)c2C)no1 (configuration not stated) 1.72%, COc1ccc(N2CCN(c3nc4c(c(=O)n(C)c(=O)n4C)n3CCCc3ccccc3)CC2)cc1 -1.29%, CCOC(=O)C[C@H]1c2ccccc2S(=O)(=O)N1Cc1cc(OC)c(OC)c(OC)c1 1.62%, Cc1ccccc1NC(=S)NCCc1ccc(S(N)(=O)=O)cc1 1.91%, Cc1ccc(C)c(S(=O)(=O)N2CCCCC2CCNC(=O)C(=O)NC2CC2)c1 (configuration not stated) -1.15%, Cc1ccc(S(=O)(=O)N2CCCCC2CCNC(=O)C(=O)NC2CC2)cc1 (configuration not stated) 0.46%, CSc1ccccc1OCc1cc(C(=O)N(C)Cc2cc(C)[nH]n2)no1 4.8%, Cc1ccc(CN(C)C(=O)c2cc(COc3ccc(F)cc3Cl)on2)o1 6.3%, Cc1ccc(S(=O)(=O)NCCC(=O)NCc2ccccn2)cc1 -1.85%, O=C(O)c1cccc(CN2C(=O)c3ccccc3C2=O)c1 2.88%, O=[N+]([O-])c1ccccc1S(=O)(=O)Nc1ccc(-c2ccc(N3CCCC3)nn2)cc1 -1.43%, O=[N+]([O-])c1ccc(S(=O)(=O)Nc2cccc(-c3ccc(N4CCOCC4)nn3)c2)cc1 38.2%, O=[N+]([O-])c1ccc(S(=O)(=O)Nc2cccc(-c3ccc(N4CCCC4)nn3)c2)cc1 22.4%, O=[N+]([O-])c1ccccc1S(=O)(=O)Nc1ccc(-c2ccc(N3CCOCC3)nn2)cc1 -1.46%, COc1ccc([N+](=O)[O-])cc1NC(=O)Cn1ccsc1=N 4.59%, O=C(Nc1cccc(Cl)c1)c1ccc(NCCCN2CCOCC2)c([N+](=O)[O-])c1 5.44%, O=C(NCc1cccnc1)Nc1ccc(Br)cc1Cl 1.28%, COc1ccc(N2CCN(C(=O)CCc3cc(OC)c(OC)c(OC)c3)CC2)cc1 1.91%, Cc1cc(NCCCn2ccnc2)n2nc(-c3ccc(F)cc3)cc2n1 -1.16%, Cc1cc(NCCCO)n2nc(-c3cccs3)cc2n1 9%, COCCNc1cc(C)nc2cc(-c3ccc(C)cc3)nn12 2.67%, CN(C)CCCNc1cc(-c2ccccc2)nc2cc(-c3cccc(F)c3)nn12 -1.34%, Cc1nc2cc(NC(=O)N(C)c3ccc4ccccc4c3)ccc2o1 12.7%, CCOCCCn1c(SCC(=O)Nc2ccc(NC(C)=O)cc2)nc2ccccc2c1=O 0.96%, CC(=O)c1c(C)[nH]c(C(=O)OCC(=O)Nc2cccc(S(=O)(=O)N(C)C)c2)c1C 6.22%, CCSC1=N/C(=C\c2ccccc2)C(=O)N1c1ccc(OC)cc1 2.7%, CCN(CC)C1=N/C(=C\c2ccco2)C(=O)N1c1ccccc1 2.62%, CN(C(=O)CCCN1C(=O)c2ccccc2C1=O)C1CCCCC1 2.46%, COc1ccc(CNC(=O)Nc2cc(C)ccc2C)cc1 2.36%, O=C1CCC([N+](=O)[O-])C(c2ccc(Cl)c([N+](=O)[O-])c2)N1 (configuration not stated) -2.01%, O=C1CCSc2ccc(Cl)cc2N1Cc1ccccc1 1.94%, O=C1CCSc2ccc(Cl)cc2N1Cc1ccc(Cl)cc1 45.3%, Cc1ccc(S(=O)(=O)CCC(=O)Nc2sccc2C#N)cc1 0.59%, COC(=O)Cc1ccc(NC(=S)N2CCN(c3ccc(OC)cc3)CC2)cc1 13.6%, COc1ccc2nc(NC(=O)c3ccccc3C(=O)O)sc2c1 1.92%, COc1ccc2nc(NC(=O)c3ccccc3F)sc2c1 3.79%, Cc1ccc(S(=O)(=O)N2[C@@H](c3ccc(F)cc3)C(C(=O)O)=CC[C@H]2c2cccc(Cl)c2)cc1 1.86%, CCc1cc(S(=O)(=O)N2CCN(C(=O)c3ccco3)CC2)ccc1OC 3.94%, C=CCN(Cc1nc(-c2cc(OC)ccc2OC)oc1C)C1CCS(=O)(=O)C1 (configuration not stated) -0.75%
